Assay results taken from PubChem BioAssay.
Calls of active or inactive are those of the source.

Assays:
[1] = E. coli DRC41 culture turbidity changes, primary screen, E. coli filamentation inducer project, strain DRC41, OD650, 48 h (AID 1152);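 also: E. coli MC1000 strain DRC41 lacking acrAB efflux pump and sulA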; conditions: E. coli DRC41 (acrAB sulA), higher = more signal, called active from +8 up or from −8 down
[2] = small-molecule binders of probe aLefty1, primary screen, biochemical, small-molecule microarray, 635/667 nm fluorescence (AID 1153); conditions: higher = more signal;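 also: score merges spot fluorescence with signal-to-noise ratio from the scanned slide images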
[3] = PSAC antagonists in infected red cells, primary screen, cell-based, P. falciparum Indochina, OD700, 1 h (AID 1154); conditions: P. falciparum Indochina infected RBC osmotic lysis, higher = more signal, called active from +8 up or from −8 down
[4] = PSAC antagonists in infected red cells, primary screen, cell-based, P. falciparum Indochina, OD700, 2 h (AID 1155);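 also: lysis reports solute entry through the parasite surface anion channel PSAC; channel blockers reduce lysis of infected cells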; conditions: P. falciparum Indochina infected erythrocytes, osmotic lysis OD700; higher = more signal, called active from +8 up or from −8 down
[5] = osmotic lysis modulators in infected erythrocytes, primary screen, PSAC antagonist project, cell-based, P. falciparum Indochina, OD700, 3 h (AID 1156); conditions: higher = more signal, called active from +8 up or from −8 down
[6] = PSAC antagonists in infected red cells, primary screen, cell-based, P. falciparum Indochina, OD700, 18 h (AID 1157); conditions: P. falciparum Indochina infected erythrocytes, osmotic lysis OD700, 18 h; higher = more signal, called active from +8 up or from −8 down
[7] = modulators of S6 phosphorylation in cells, primary screen, cell-based, A549, cytoblot, luminescence, serum-stimulated (AID 1158); conditions: A549 phospho-S6 cytoblot, 5 h, higher = more signal;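 also: serum-stimulated A549 lung adenocarcinoma cells; signal is phosphorylated S6 detected by cytoblot immunostaining with HRP secondary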
[8] = target: NADPH oxidase 2 (Homo sapiens) (UniProt P04839); experiment: NOX2-dependent H2O2 signal modulators, primary screen, NOX inhibitor project, cell-based, HEK293-NOX2, PMA-stimulated, Amplex Red fluorescence (AID 1159); conditions: 45 min, higher = more signal, called active from +8 up or from −8 down; also: test concentration not given here
NADPH oxidase 2 (Homo sapiens), sequence (P04839 whole entry, looked up): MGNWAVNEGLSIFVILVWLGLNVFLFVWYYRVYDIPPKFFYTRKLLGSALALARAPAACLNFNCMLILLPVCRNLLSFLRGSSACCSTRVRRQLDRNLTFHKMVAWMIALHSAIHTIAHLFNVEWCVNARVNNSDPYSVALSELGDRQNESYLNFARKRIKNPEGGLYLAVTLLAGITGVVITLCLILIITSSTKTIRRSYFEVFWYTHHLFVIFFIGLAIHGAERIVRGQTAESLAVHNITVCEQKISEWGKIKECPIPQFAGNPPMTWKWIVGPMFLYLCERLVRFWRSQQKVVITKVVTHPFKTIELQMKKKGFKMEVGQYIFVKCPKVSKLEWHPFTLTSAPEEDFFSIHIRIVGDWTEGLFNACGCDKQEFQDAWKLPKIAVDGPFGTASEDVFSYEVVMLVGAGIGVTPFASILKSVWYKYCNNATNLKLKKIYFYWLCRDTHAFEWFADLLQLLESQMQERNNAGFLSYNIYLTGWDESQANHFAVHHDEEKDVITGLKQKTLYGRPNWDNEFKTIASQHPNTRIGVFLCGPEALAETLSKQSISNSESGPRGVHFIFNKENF

[9] = target: NADPH oxidase 4 (Homo sapiens) (UniProt Q9NPH5); experiment: NOX4-dependent H2O2 signal modulators, primary screen, NOX inhibitor project, cell-based, HEK293-NOX4, tetracycline-induced, Amplex Red fluorescence (AID 1160); conditions: 45 min, higher = more signal, called active from +8 up or from −8 down
NADPH oxidase 4 (Homo sapiens), sequence (Q9NPH5 whole entry, looked up): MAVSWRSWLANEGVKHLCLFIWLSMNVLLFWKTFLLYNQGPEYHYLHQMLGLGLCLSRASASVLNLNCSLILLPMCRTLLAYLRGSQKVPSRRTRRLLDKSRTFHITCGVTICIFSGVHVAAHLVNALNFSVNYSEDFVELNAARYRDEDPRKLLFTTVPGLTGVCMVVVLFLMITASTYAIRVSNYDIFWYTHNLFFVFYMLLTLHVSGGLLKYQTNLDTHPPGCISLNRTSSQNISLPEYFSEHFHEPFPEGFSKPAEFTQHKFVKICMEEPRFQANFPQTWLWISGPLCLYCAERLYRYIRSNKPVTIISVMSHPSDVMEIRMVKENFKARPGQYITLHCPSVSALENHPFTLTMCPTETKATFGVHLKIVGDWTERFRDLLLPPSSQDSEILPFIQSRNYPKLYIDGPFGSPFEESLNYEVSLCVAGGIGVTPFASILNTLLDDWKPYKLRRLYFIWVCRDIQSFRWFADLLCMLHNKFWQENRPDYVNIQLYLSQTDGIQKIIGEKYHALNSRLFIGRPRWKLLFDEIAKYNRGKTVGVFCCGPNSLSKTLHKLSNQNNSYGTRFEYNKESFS

[10] = target: NADPH oxidase 5 (Homo sapiens) (UniProt Q96PH1); experiment: NOX5-dependent H2O2 signal modulators, primary screen, NOX inhibitor project, cell-based, HEK293-NOX5, Amplex Red fluorescence (AID 1161); conditions: HEK293-NOX5, ionomycin, 45 min, higher = more signal
NADPH oxidase 5 (Homo sapiens), sequence (Q96PH1 whole entry, looked up): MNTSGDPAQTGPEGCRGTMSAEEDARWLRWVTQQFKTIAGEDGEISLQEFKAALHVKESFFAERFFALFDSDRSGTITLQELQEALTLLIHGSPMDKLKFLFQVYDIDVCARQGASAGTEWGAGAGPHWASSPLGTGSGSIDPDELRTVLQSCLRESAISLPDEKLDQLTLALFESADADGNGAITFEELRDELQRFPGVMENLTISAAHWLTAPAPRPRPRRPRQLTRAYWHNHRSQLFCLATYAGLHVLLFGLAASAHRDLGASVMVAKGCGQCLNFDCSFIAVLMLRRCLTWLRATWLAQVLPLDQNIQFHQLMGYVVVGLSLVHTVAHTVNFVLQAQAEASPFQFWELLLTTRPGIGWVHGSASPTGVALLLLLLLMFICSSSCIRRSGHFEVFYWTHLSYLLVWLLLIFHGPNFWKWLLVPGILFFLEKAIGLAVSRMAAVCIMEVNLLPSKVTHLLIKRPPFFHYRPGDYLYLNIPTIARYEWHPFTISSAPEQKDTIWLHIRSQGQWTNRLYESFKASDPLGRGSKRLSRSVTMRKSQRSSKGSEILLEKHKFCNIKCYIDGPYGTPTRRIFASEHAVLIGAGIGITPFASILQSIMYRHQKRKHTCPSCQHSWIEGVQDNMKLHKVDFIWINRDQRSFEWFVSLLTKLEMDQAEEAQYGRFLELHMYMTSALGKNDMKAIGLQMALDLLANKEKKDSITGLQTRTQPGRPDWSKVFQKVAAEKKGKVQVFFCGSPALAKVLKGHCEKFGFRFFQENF

Structure (SMILES) | z-score [1] | composite z-score [2] | z-score [3] | z-score [4] | z-score [5] | z-score [6] | z-score [7] | z-score [8] | z-score [9] | z-score [10]
Cc1ccc(S[C@]2(C(=O)NCc3ccccc3)CC(=O)N(Cc3cc(C(F)(F)F)cc(C(F)(F)F)c3)[C@@H]2c2ccc(CO)cc2)cc1 | -0.957 (inactive) | -0.109 | 2.21 (inactive) | 0.818 (inactive) | 0.677 (inactive) | 0.352 (inactive) | -0.466 | 0.314 (inactive) | 0.546 (inactive) | 0.832
COc1ccc([Si](C)(C)[C@@H]2[C@@H](CCn3cc([C@H](O)c4ccccc4)nn3)O[C@]3(C(=O)N(C)c4ccccc43)[C@H]2C)cc1 | -0.702 (inactive) | -0.101 | 4.2 (inactive) | 0.579 (inactive) | 1.51 (inactive) | 0.325 (inactive) | 0.416 | 1.62 (inactive) | 0.689 (inactive) | -1.55
C=CCN1Cc2ccccc2C[C@@]2(COC(c3ccc(OCCCO)cc3)=N2)C1=O | 0.754 (inactive) | 0.121 | 22.7 (active) | 5.46 (inactive) | 5.11 (inactive) | 0.985 (inactive) | -0.14 | -5.73 (inactive) | -1.35 (inactive) | -3.28
C=CCN1C(=O)[C@]2(COC(c3ccc(OCCCO)cc3)=N2)Cc2ccccc21 | 0.773 (inactive) | 0.228 | 23.7 (active) | 7.4 (inactive) | 3.23 (inactive) | 0.181 (inactive) | 1.3 | -2.29 (inactive) | 0.0437 (inactive) | -2.56
COCCCNC(=O)[C@@]1(Sc2ccc(C)cc2)CC(=O)N(Cc2ccccc2)[C@@H]1c1ccc(CO)cc1 | 0.186 (inactive) | -1.12 | 1.25 (inactive) | 0.505 (inactive) | 1.14 (inactive) | 0.107 (inactive) | -0.0519 | 0.462 (inactive) | 0.917 (inactive) | 0.162
CCCCCN1CC=CC23O[C@@H]4C=CCCOC(=O)C4[C@H]2C(=O)N(CCCO)[C@@H]3C1=O (stereo not given in full) | 2.03 (inactive) | -0.151 | -0.235 (inactive) | -1.49 (inactive) | 1.17 (inactive) | -1.02 (inactive) | 0.655 | -1.16 (inactive) | -1.08 (inactive) | -0.705
C=CCCN(CC#C[C@H]1Oc2ccccc2S(=O)(=O)N2CCC[C@@H]12)S(=O)(=O)c1ccc(C)cc1 | -1.88 (inactive) | 0.0443 | 3.75 (inactive) | 0.451 (inactive) | 0.123 (inactive) | 0.182 (inactive) | -0.23 | 0.744 (inactive) | -1.54 (inactive) | -0.909
COc1ccc([Si](C)(C)[C@@H]2[C@@H](CCO)O[C@]3(C(=O)N(Cc4cccc(N(C=O)c5ccccc5)c4)c4ccccc43)[C@H]2C)cc1 | 0.313 (inactive) | 0.0811 | 4.07 (inactive) | 0.49 (inactive) | 2.32 (inactive) | -1.17 (inactive) | 0.62 | 0.773 (inactive) | -0.249 (inactive) | -0.78
COCCn1c(C(=O)N2CCCC2)cc2c1C[C@H]1CN(C(=O)c3ccccc3)[C@@](Cc3ccc(OC)cc3)(C(=O)OC)[C@@H]21 | 0.223 (inactive) | 1.15 | 2.9 (inactive) | -0.51 (inactive) | -0.778 (inactive) | -1.96 (inactive) | 2.69 | 0.121 (inactive) | 0.435 (inactive) | -4.54
Cc1ccc(N2C(=O)c3ccccc3[C@@H](C(=O)NC(C)C)[C@@H]2c2ccc(CO)cc2)nc1 | 0.358 (inactive) | -0.641 | 2.41 (inactive) | 0.474 (inactive) | 0.884 (inactive) | 0.596 (inactive) | 0.45 | 0.0802 (inactive) | -1.16 (inactive) | -2.61
C=CC[C@@]1(C(N)=O)N=C(c2ccc(OCCCO)cc2)O[C@@H]1c1ccccc1N=[N+]=[N-] | 1.3 (inactive) | 0.355 | 32.8 (active) | 32.6 (active) | 4.04 (inactive) | 3.37 (inactive) | 0.305 | 0.039 (inactive) | -0.164 (inactive) | -1.76
O=C(NCc1ccccc1)[C@@H]1c2ccccc2C(=O)N(C2CCCCC2)[C@H]1c1ccc(CO)cc1 | -0.246 (inactive) | -0.458 | 2.67 (inactive) | 0.0744 (inactive) | 0.473 (inactive) | 0.475 (inactive) | -0.127 | -0.245 (inactive) | 0.684 (inactive) | 0.725
Cc1ccc(S[C@]2(C(=O)NCC(F)(F)F)CC(=O)N(C3Cc4ccccc4C3)[C@@H]2c2ccc(CO)cc2I)cc1 | 1.1 (inactive) | 0.0013 | 6.63 (inactive) | 1.29 (inactive) | 0.577 (inactive) | 0.526 (inactive) | -0.204 | 0.994 (inactive) | -1.56 (inactive) | 1.06
O=C1O[C@@H](c2ccccc2)[C@@H](c2ccccc2)N2[C@@H](c3ccccc3OCCO)[C@]3(C(=O)Nc4ccc(C#CC5(O)CCCCCC5)cc43)[C@@H](C(=O)NC[C@H](O)c3ccccc3)[C@H]12 | -0.95 (inactive) | 1.38 | 1.87 (inactive) | 1.98 (inactive) | -1.02 (inactive) | 1.49 (inactive) | -0.308 | 2.02 (inactive) | 0.973 (inactive) | 2.17
O=c1cccc(-c2cccc3ccccc23)o1 | 0.109 (inactive) | 0.106 | 6.68 (inactive) | 1.37 (inactive) | -0.276 (inactive) | 0.832 (inactive) | -0.312 | -0.112 (inactive) | -2.39 (inactive) | -0.0533
